# Measured values from the antibiotic and cytotoxicity screens of Wong et al. (2023).
# The campaign covered roughly 39,000 compounds. About 500 (1.3%) were called active. Many of the other results were omitted from the sample, so actives are more common in it than they were.
# Test system: S. aureus RN4220
# Experiment: growth inhibition call (relative growth <= 0.2)
# Details: 50 µM
row,Compound,growth inhibition call
1,COCCOC(=O)N1C(=O)[C@@]2(c3cc(C#CCC(C(=O)OC)C(=O)OC)ccc31)[C@H](C(=O)N1CCCCCCC1)[C@H]1C(=O)O[C@H](c3ccccc3)[C@H](c3ccccc3)N1[C@@H]2c1ccc(O)cc1,active
2,COc1cc(C(=O)N2CCN(CCN3C(=O)c4cccc5cccc(c45)C3=O)CC2)cc(OC)c1OC,inactive
3,Nc1nnc(-c2ccno2)o1,inactive
4,CON=C(C(=O)NC1C(=O)N2C(C(=O)[O-])=C(CSc3nc(=O)c([O-])nn3C)CSC12)c1csc(N)n1.O.O.O.[Na+].[Na+] (centres undefined),inactive
5,CO[C@@H]1CN(C)C(=O)c2ccc(NC(=O)C3CC3)cc2OC[C@@H](C)N(C(=O)Nc2ccc(C(F)(F)F)cc2)C[C@H]1C,inactive
6,COc1ccc(S(=O)(=O)N(C)C[C@@H]2Oc3ccc(NS(C)(=O)=O)cc3C(=O)N([C@H](C)CO)C[C@@H]2C)cc1,inactive
7,COc1cc(C)c(C(=O)O)c(O)c1,inactive
8,Cc1ccc(S(=O)(=O)Nc2ccc3c(c2)C(=O)N([C@H](C)CO)C[C@@H](C)[C@@H](CN(C)Cc2ccc4c(c2)OCO4)OCCCC[C@@H](C)O3)cc1,inactive
9,CON=C(C(=O)NC1C(=O)N2C(C(=O)OC(C)OC(C)=O)=C(COC(N)=O)CSC12)c1ccco1 (centres undefined),inactive
10,Cc1cc(OC(=O)c2c(C)cc(O)cc2O)cc(O)c1C(=O)O,inactive
11,C[C@@H]1CN([C@H](C)CO)C(=O)c2cc(NC(=O)Nc3ccc(C(F)(F)F)cc3)ccc2O[C@@H]1CN(C)Cc1ccc(C(F)(F)F)cc1,inactive
12,C[C@H](CO)N1C[C@H](C)[C@H](CN(C)S(=O)(=O)c2cn(C)cn2)Oc2c(NS(=O)(=O)c3ccc(F)cc3)cccc2C1=O,inactive
13,O=C(CCCCCCC(=O)Nc1ccccc1O)N/N=C/[C@H](O)[C@@H](O)[C@@H](O)[C@H](O)C(=O)O,inactive
14,CNC[C@H]1OCCCC[C@@H](C)Oc2ccc(NC(=O)Nc3ccc(C(F)(F)F)cc3)cc2C(=O)N([C@H](C)CO)C[C@@H]1C,inactive
15,C[C@@H]1CN([C@H](C)CO)S(=O)(=O)c2ccc(C#CC3CCCCC3)cc2O[C@@H]1CN(C)C(=O)Cc1ccncc1,inactive
16,COc1ccc(CN(C)C[C@@H]2OCCCC[C@H](C)Oc3ccc(NS(=O)(=O)c4cccs4)cc3C(=O)N([C@@H](C)CO)C[C@H]2C)cc1,inactive
17,C[C@H](CO)N1C[C@H](C)[C@H](CN(C)S(=O)(=O)c2ccc(Oc3ccccc3)cc2)OCc2cnnn2CCCC1=O,inactive
18,Cc1cccnc1[C@@H](NC(=O)C1CCN(CCOc2ccc(Cl)cc2Cl)CC1)c1ccc(Cl)cc1,active
19,C[C@H]1CN([C@@H](C)CO)C(=O)Cc2cc(NS(C)(=O)=O)ccc2O[C@@H]1CN(C)C(=O)Nc1ccc(C(F)(F)F)cc1,inactive
20,COc1cc(OC)cc(-c2ccc([C@H]3CC(=O)C[C@@H](c4ccccc4)C34C(=O)c3ccccc3C4=O)cc2)c1,active
21,C[C@@H]1CN([C@H](C)CO)C(=O)c2cccc(NC(=O)Nc3ccc(C(F)(F)F)cc3)c2O[C@@H]1CN(C)C(=O)Nc1ccc(F)cc1,active

row,Compound,growth inhibition call
1,COc1ccc2c3c([nH]c2c1)[C@H](CO)N(C[C@]13CCN(CC1)CC1CCCC1)C(=O)Nc1cccc(c1)F,inactive
2,Cc1ccc(S(=O)(=O)Nc2cccc3c2O[C@H](CN(C)S(=O)(=O)c2cn(C)cn2)[C@@H](C)CN([C@H](C)CO)C3=O)cc1,inactive
3,C[C@@H]1CCCCO[C@H](CN(C)C(=O)Nc2ccc3c(c2)OCO3)[C@H](C)CN([C@H](C)CO)C(=O)c2cc(NS(=O)(=O)c3ccc(F)cc3)ccc2O1,inactive
4,CC(C)[N+]1(C)C2CCC1CC(OC(=O)C(CO)c1ccccc1)C2.[Br-] (centres undefined),inactive
5,CC(=O)Oc1ccccc1C(=O)Nc1ccccc1,inactive
6,C[C@@H]1CN([C@H](C)CO)C(=O)CCCn2nncc2CO[C@@H]1CN(C)C(=O)Nc1cccc(C(F)(F)F)c1,active
7,CC(C)NC(=O)N(C)C[C@H]1Oc2c(NS(=O)(=O)c3cn(C)cn3)cccc2C(=O)N([C@H](C)CO)C[C@@H]1C,inactive
8,O=C(Nc1ccc(-c2nc3ccc(NC(=O)c4ccc(Cl)cc4)cc3[nH]2)cc1)c1ccc(Cl)cc1,inactive
9,CC(C)(C)[S@@+]([O-])N1Cc2cc(C(=O)O)nc(-c3ccc(Br)cc3)c2[C@H]1CCO[Si](C)(C)C(C)(C)C,active
10,Cc1noc(C)c1NC(=O)N(C)C[C@@H]1OCCCC[C@@H](C)Oc2ccc(NC(=O)C3CCCCC3)cc2C(=O)N([C@@H](C)CO)C[C@@H]1C,inactive
11,C[C@@H]1CN([C@H](C)CO)C(=O)c2cc(NC(=O)Nc3cccc4ccccc34)ccc2O[C@H]1CN(C)S(=O)(=O)c1cccs1,inactive
12,O=C(CN1CCOCC1)N/N=C/c1ccc([N+](=O)[O-])o1,active
13,C[C@@H]1CCCCO[C@@H](CN(C)C(=O)C2CCCCC2)[C@@H](C)CN([C@@H](C)CO)C(=O)c2cc(NS(=O)(=O)c3cccs3)ccc2O1,inactive
14,C[C@@H]1CN([C@@H](C)CO)C(=O)c2cc(NS(=O)(=O)c3ccc(Cl)cc3)ccc2O[C@@H](C)CCCCO[C@@H]1CN(C)Cc1ccccc1,inactive
15,C[C@@H]1CN([C@H](C)CO)C(=O)Cc2cc(NC(=O)Nc3ccc(C(F)(F)F)cc3)ccc2O[C@@H]1CN(C)C(=O)Nc1cccc2ccccc12,inactive
16,COc1cccc(NC(=O)N2C[C@H](O)COC[C@@H]3O[C@H](CC(=O)NCCCN4CCOCC4)CC[C@H]32)c1,inactive
17,C[C@@H]1CN([C@H](C)CO)C(=O)Cc2cc(NC(=O)Cc3cn(C)c4ccccc34)ccc2O[C@H]1CN(C)C,inactive
18,Nc1nc(C(=CCC(=O)O)C(=O)NC2C(=O)N3C(C(=O)O)=CCSC23)cs1 (centres undefined),active
19,C[C@@H]1CN([C@H](C)CO)C(=O)c2cccc(NS(C)(=O)=O)c2O[C@H]1CN(C)C(=O)Nc1ccccc1,inactive
20,CCOC(=O)CNC(=O)c1cc(C)on1,inactive
21,C[C@@H]1CN([C@@H](C)CO)C(=O)c2cc(NC(=O)Nc3cccc4ccccc34)ccc2O[C@@H]1CN(C)Cc1ccc(C(F)(F)F)cc1,inactive
